These results are taken from PubChem BioAssay (Tox21).

SMILES strings stand for the structures. Results filed as inconclusive are left out. Entries that show only a call come without a potency. Activity calls are given as the source filed them. Calls follow the shape of the dose curve; as a rule, active = well fitted cell-killing curve with a large enough effect in the repeat runs; inconclusive = weak or mixed curves; inactive = flat fitted curve, though single readings scatter.
Potency is read from the fitted curve at half-maximal effect.

This test in a line: qHTS RealTime-Glo MT Cell Viability Assay in HepG2 cells - 8 hour (AID 1224873). Also: nearly all actives have a fitted effect of over 55% in size. The conditions noted are these: RealTime-Glo luminescence; series mostly up to 76.8 µM. The text has this: National Center for Advancing Translational Sciences [NCATS]
NIH Chemical Genomics Center [NCGC]
U.S. Environmental Protection Agency [EPA]
National Institutes of Environmental Health Sciences [NIEHS]
National Toxicology Program [NTP]
U.S. Food and Drug Administration [FDA]
Measure of cell viability is critical in the cell-base assay. Analysis of cell viability is necessary for the characterization of cell responses to cytotoxic drugs and environmental stress. A RealTime-Glo MT Cell Viability Assay to monitor cell viability in real time of continues cell culture during 40 hours of compound treatment was used to screen Tox21 10K library compounds in HepG2 cells. The RealTime-Glo MT Cell Viability Assay is a nonlytic, homogeneous, bioluminescent method to measure cell viability in real time using a simple, plate-based method. The assay involves adding NanoLuc luciferase and a cell-permeant prosubstrate to cells in culture. Viable cells reduce the proprietary prosubstrate to generate a substrate for NanoLuc luciferase. This substrate diffuses from cells into the surrounding culture medium, where it is rapidly used by the NanoLuc Enzyme to produce a luminescent signal. The signal correlates with the number of viable cells, making the assay well suited for cytotoxicity studies.
Tox21 Assay Protocol Summary:
The mixture of HepG2 cell suspension and reagents were dispensed at 600cells/6 ul/well in 1536-well tissue culture treated black solid bottom plates using a Multidrop dispenser. After the assay plates were incubated at a 37 C/5% CO2 incubator for 5 hours, 23 nL of compounds dissolved in DMSO, positive and negative controls was transferred to the assay plate by a pintool work station. The plates were incubated at 37 C for 40 hours. The luminescence intensity were measured at 0h, 8h, 16h, 24h, 32h and 40h time points using ViewLux plate reader during compound treatment.
In general terms: Quantitative high-throughput screening tests each substance at several concentrations.
Turning to `O=C(O)CNCC(=O)O`, the viability change, negative = cytotoxic was 0.198% [at 6.97 µM] (inactive).

Regarding `Cc1cccc(C)c1OCC(=O)N[C@@H](Cc1ccccc1)[C@@H](O)C[C@H](Cc1ccccc1)NC(=O)[C@H](C(C)C)N1CCCNC1=O`, the Potency entry was “inactive”.

With `COc1ccc(C)cc1[N+](=O)[O-]`, the Potency result is “inactive”.

Regarding `COc1cc2nc(N(C)CCCNC(=O)C3CCCO3)nc(N)c2cc1OC` (stereo not given), the Potency entry was “inactive”.

On to `Clc1ccc2c(c1)CCc1cccnc1C2=C1CCNCC1`, for which the Potency result was “inactive”.

Consider `O=C(Nc1ccccc1)c1ccccc1O`, for which the Potency result is “inactive”.

As for `COc1ccc(C(=O)N2CCN(CC(=O)N3CCOCC3)CC2)cc1`, the Potency entry was “inactive”.

Take `CCCCOC(=O)CCCCCCCC(=O)OCCCC`: the Potency result was “inactive”.

For `Cc1cc(C(=O)O)ccc1[N+](=O)[O-]`, the Potency entry is “inactive”.

On to `CC(C)(COC(=O)c1ccccc1)COC(=O)c1ccccc1`, for which the Potency result is “inactive”.

Turning to `O=P(O)(OCc1ccccc1)OCc1ccccc1`, the Potency result is “inactive”.

As for `O=C(CS)Nc1ccccc1`, the Potency result was “inactive”.

With `C1CCCNCCC1`, the Potency result was “inactive”.

As to `Nc1ncn([C@H]2C[C@H](O)[C@@H](CO)O2)c(=O)n1`, the Potency entry is “inactive”.

For `COc1ccc(C(=O)c2ccc(OC)cc2O)c(O)c1`, the Potency result is “inactive”.

Take `CCOC(=O)C(=O)CCc1ccccc1`: the Potency result is “inactive”.

Regarding `CN(C)c1ccc(CCO)cc1`, the Potency entry was “inactive”.

With `CN(C)CCN(Cc1ccccc1)c1ccccn1`, the Potency result was “inactive”.

For `C/C=C(/C(=C/C)c1ccc(OC(C)=O)cc1)c1ccc(OC(C)=O)cc1`, the Potency entry was “inactive”.

In the case of `c1ccc(-c2ccccn2)nc1`, the Potency result was “inactive”.

Take `c1cc(CCCc2ccncc2)ccn1`: the Potency result is “inactive”.

In the case of `CC(CC=O)c1ccccc1` (stereo not given), the Potency result was “inactive”.

In the case of `CC(C)C[C@H]1C(=O)N2CCC[C@H]2[C@]2(O)O[C@](NC(=O)[C@@H]3C=C4c5cccc6[nH]c(Br)c(c56)C[C@H]4N(C)C3)(C(C)C)C(=O)N12`, the Potency was 13.2 µM (active).

Consider `Clc1ccc(Cn2c(CN3CCCC3)nc3ccccc32)cc1`, for which the Potency entry was “inactive”.

In the case of `CN(C)CCN(Cc1ccc(Cl)cc1)c1ccccn1`, the Potency result was “inactive”.

On to `Cc1[nH]c(C)c(Cl)c(=O)c1Cl`, for which the viability change, negative = cytotoxic is 0.139% [at 15.8 µM] (inactive).

As for `CCOC(=O)NCCOc1ccc(Oc2ccccc2)cc1`, the Potency result was “inactive”.

For the molecule `CN1CCC(=C2c3ccccc3Sc3ccccc32)CC1`, the Potency entry was “inactive”.

Take `CCn1cc(C(=O)O)c(=O)c2cnc(N3CCNCC3)nc21`: the Potency result was “inactive”.

Regarding `Brc1c2ccccc2cc2ccccc12`, the Potency result is “inactive”.

With `c1ccc(CNCCNCc2ccccc2)cc1`, the Potency entry was “inactive”.

In the case of `CC(COCCO)OCCO` (stereo not given), the Potency entry was “inactive”.

Turning to `CC(C)=CCC/C(C)=C/CC/C(C)=C/CO`, the Potency entry was “inactive”.

With `C=CCOC(=O)CCC1CCCCC1`, the Potency entry was “inactive”.

For the molecule `CNCCCCOc1ccccc1Cc1ccccc1`, the Potency result was “inactive”.

For the molecule `O=C(O)c1ccc(S(=O)(=O)O)cc1C(=O)O`, the Potency result was “inactive”.

With `O=S(=O)(Oc1ccc(Cl)cc1)c1ccccc1`, the Potency entry is “inactive”.

As to `CCCCc1nc2cccnc2n1Cc1ccc(-c2ccccc2-c2nnn[nH]2)cc1`, the Potency result is “inactive”.

`O=C1OC(=O)C2C3C=CC(C3)C12` (stereo not given): the Potency entry is “inactive”.

`CCCNCC(O)COc1ccccc1C(=O)CCc1ccccc1` (stereo not given): the Potency result is “inactive”.
